In PubChem BioAssay AID1159580 (chemical genetic matrix, 2015):
Among all 5,500 compounds or so, about 2,000 (36%) were called active. Not shown: some 18% with an inconclusive outcome. Rule as the data show it: active = normalized growth mostly below about 0.91 (no sharp cut-off); inconclusive = no clear call, values can overlap the other calls; inactive = mostly above about 0.92. The list shows a part of the results.

Assay: chemical genetic growth profiling, strain panel (AID 1159580);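 also: tested at 20 µM; growth read once vehicle control cultures reached saturation at 30 °C; 1 = growth at the plate median or of vehicle wells; lower values mean less growth of the strain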
Conditions: S. cerevisiae deletion strains, growth OD

Measured: normalized growth

Cn1nc(-c2ccccc2)c(O)c(N=Nc2ccccc2)c1=O
inactive: locus YAR019C, strain CDC15, stronger effect = lower value 0.964 | locus YBL105C, strain PKC1, stronger effect = lower value 0.972 | locus YBR135W, strain CKS1, stronger effect = lower value 0.957 | locus YBR136W, strain MEC1, stronger effect = lower value 0.96 | locus YBR160W, strain CDC28, stronger effect = lower value 0.976 | locus YDL017W, strain CDC7, stronger effect = lower value 0.983 | locus YDL028C, strain MPS1, stronger effect = lower value 0.963 | locus YDL101C, strain DUN1, stronger effect = lower value 0.972 | locus YDL108W, strain KIN28, stronger effect = lower value 0.962 | locus YDL132W, strain cdc53, stronger effect = lower value 0.968 | locus YDL214C, strain PRR2, stronger effect = lower value 0.906 | locus YDR052C, strain DBF4, stronger effect = lower value 0.985 | locus YDR054C, strain cdc34, stronger effect = lower value 0.971 | locus YDR226W, strain ADK1, stronger effect = lower value 0.971 | locus YDR477W, strain SNF1, stronger effect = lower value 0.917 | locus YER123W, strain YCK3, stronger effect = lower value 0.858 | locus YER133W, strain GLC7, stronger effect = lower value 0.898 | locus YFL009W, strain cdc4, stronger effect = lower value 0.969 | locus YFL029C, strain CAK1, stronger effect = lower value 0.969 | locus YFR003C, strain YPI1, stronger effect = lower value 0.971 | locus YFR019W, strain FAB1, stronger effect = lower value 0.898 | locus YFR028C, strain CDC14, stronger effect = lower value 0.974 | locus YGR040W, strain KSS1, stronger effect = lower value 0.905 | locus YGR052W, strain FMP48, stronger effect = lower value 0.998 | locus YGR092W, strain DBF2, stronger effect = lower value 0.913 | locus YHR030C, strain SLT2, stronger effect = lower value 0.931 | locus YHR079C, strain IRE1, stronger effect = lower value 0.982 | locus YHR082C, strain KSP1, stronger effect = lower value 0.964 | locus YHR205W, strain SCH9, stronger effect = lower value 0.943 | locus YIL147C, strain SLN1, stronger effect = lower value 0.964 | locus YJL095W, strain BCK1, stronger effect = lower value 0.993 | locus YJL128C, strain PBS2, stronger effect = lower value 0.95 | locus YJL157C, strain FAR1, stronger effect = lower value 0.89 | locus YJR016C, strain ILV3, stronger effect = lower value 0.976 | locus YJR066W, strain TOR1 (second series), stronger effect = lower value 0.854 | locus YJR066W, strain TOR1, stronger effect = lower value 0.981 | locus YKL048C, strain ELM1, stronger effect = lower value 0.944 | locus YKL067W, strain YNK1, stronger effect = lower value 0.906 | locus YKL101W, strain HSL1, stronger effect = lower value 0.921 | locus YKL193C, strain SDS22, stronger effect = lower value 0.968 | locus YKL203C, strain TOR2, stronger effect = lower value 0.98 | locus YLR113W, strain HOG1, stronger effect = lower value 0.953 | locus YLR133W, strain CKI1, stronger effect = lower value 0.944 | locus YLR403W, strain SFP1, stronger effect = lower value 0.89 | locus YML070W, strain DAK1, stronger effect = lower value 0.885 | locus YMR001C, strain CDC5, stronger effect = lower value 0.961 | locus YMR205C, strain PFK2 (second series), stronger effect = lower value 0.937 | locus YMR277W, strain FCP1, stronger effect = lower value 0.973 | locus YNL006W, strain LST8, stronger effect = lower value 0.967 | locus YNL020C, strain ARK1, stronger effect = lower value 0.927 | locus YNL161W, strain CBK1, stronger effect = lower value 0.965 | locus YNL183C, strain NPR1, stronger effect = lower value 1 | locus YNL207W, strain RIO2, stronger effect = lower value 0.964 | locus YNL222W, strain SSU72, stronger effect = lower value 0.966 | locus YNL307C, strain MCK1 (second series), stronger effect = lower value 0.941 | locus YOL078W, strain AVO1, stronger effect = lower value 0.968 | locus YOL136C, strain PFK27, stronger effect = lower value 0.907 | locus YOR061W, strain CKA2, stronger effect = lower value 0.864 | locus YOR119C, strain RIO1, stronger effect = lower value 0.952 | locus YOR231W, strain MKK1, stronger effect = lower value 0.95 | locus YOR329C, strain SCD5, stronger effect = lower value 0.974 | locus YPL031C, strain PHO85, stronger effect = lower value 0.918 | locus YPL153C, strain RAD53, stronger effect = lower value 0.914 | locus YPL204W, strain HRR25, stronger effect = lower value 0.93 | locus YPL209C, strain IPL1, stronger effect = lower value 0.972 | locus YPL256C, strain CLN2, stronger effect = lower value 0.998 | locus YPR025C, strain CCL1, stronger effect = lower value 0.97 | locus YPR106W, strain ISR1, stronger effect = lower value 0.977 | locus YPR111W, strain DBF20, stronger effect = lower value 0.988 | strain NNK1, stronger effect = lower value 0.966 | strain TSCII, stronger effect = lower value 0.963
